Format in all cases: functional
The target in assay [1] is Solute carrier family 2, facilitated glucose transporter member 1 (Homo sapiens) (UniProt P11166). The experiment in a line: ST_JUDE_LEISH: Cytotoxicity at 2uM final concentration against transgenic Leishmania Mexicana promastigotes LmGLUT1 that are glucose transport deficient and complemented with the human glucose transporter GLUT1. Activity is measured by DNA content using SYBR green in vitro.

The target of assay [2] is Hexose transporter 1 (Plasmodium falciparum) (UniProt O97467). The experiment in a line: ST_JUDE_LEISH: Cytotoxicity at 2uM final concentration against transgenic Leishmania Mexicana promastigotes LmPfHT that are glucose transport deficient and complemented with the Plasmodium falciparum hexose transporter. Activity is measured by DNA content using SYBR green in vitro.

Assay [3] addresses Glucose transporter (Leishmania mexicana) (UniProt O61059). Put plainly: ST_JUDE_LEISH: Cytotoxicity at 2uM final concentration against transgenic Leishmania Mexicana promastigotes LmGT2 that are glucose transport deficient and complemented with the L. Mexicana glucose transporter 2. Activity is measured by DNA content using SYBR green in vitro.

The text below walks through data of ChEMBL document CHEMBL3433997, “St. Jude Leishmania screening dataset” (2016).

The structures appear in SMILES notation.

Chain of Solute carrier family 2, facilitated glucose transporter member 1 (Homo sapiens) (P11166 whole entry): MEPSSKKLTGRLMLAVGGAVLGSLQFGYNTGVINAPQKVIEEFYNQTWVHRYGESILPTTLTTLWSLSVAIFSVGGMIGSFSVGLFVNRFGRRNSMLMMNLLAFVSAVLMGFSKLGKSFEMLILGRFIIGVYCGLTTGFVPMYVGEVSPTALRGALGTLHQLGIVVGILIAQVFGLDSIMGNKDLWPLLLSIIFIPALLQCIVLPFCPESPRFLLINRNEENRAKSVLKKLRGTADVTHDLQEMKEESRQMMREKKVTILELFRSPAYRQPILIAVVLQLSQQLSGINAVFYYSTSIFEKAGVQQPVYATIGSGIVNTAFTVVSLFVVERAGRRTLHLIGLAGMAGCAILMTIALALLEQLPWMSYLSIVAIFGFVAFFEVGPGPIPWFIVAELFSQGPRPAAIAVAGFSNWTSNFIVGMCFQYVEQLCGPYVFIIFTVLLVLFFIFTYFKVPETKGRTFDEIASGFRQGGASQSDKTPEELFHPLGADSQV

Consider `Cc1ccc(CN2CCN(CC(O)COc3ccc4c(c3)CCC4)CC2)cc1` (configuration not stated), for which the inhibition in assay [1] is -0.73%; in assay [2], 0.88%; in assay [3], -0.29%.
Regarding `COC(=O)CCCCOc1cc(Cc2cnc(N)nc2N)cc(OC)c1OC`, the inhibition came to 2.26% in assay [1], 1.3% in assay [2] and 1.88% in assay [3].
The corresponding values for `CCC1CN(S(=O)(=O)c2ccc3c(c2)NC(=O)CC(=O)N3)c2cc(Cl)ccc2O1` (configuration not stated) are 2.65%, 2.92% and 3.29%.
The corresponding values for `Cc1cnc2ccc(NS(=O)(=O)c3ccc4c(Cl)cccc4c3)cc2c1N1CCNCC1` are 1.16%, 1.37% and 1.37%.
As for `CCc1c(C)nc(-n2nc(C)cc2NC(=O)CCc2ccccc2)[nH]c1=O`, the results for the inhibition in assay [1], in assay [2] and in assay [3] were 0.86%, 2.79% and 2.86%, respectively.
For `Cc1cc(-c2ccc(NC(=O)N3CCc4cc(Br)c(N5CCN(C)CC5)cc43)cc2)cc(C)n1` the same measures were 9.14%, 8.41% and 10.1%.
For `COc1ccc(Cc2c(Cl)nc3nc(N)nc(N)c3c2C)cc1` the same measures were 7.37%, 7.06% and 8.71%.
For `c1cc(CN2CCC(CCN3CCCCC3)CC2)cc(-c2csc(-c3nc4ccccc4[nH]3)c2)c1` the same measures were 7.93%, 8.75% and 4.01%.
Take `CN(C)c1ccc(CN2CCC(NC(=O)c3ccc(-c4ccccc4Cl)s3)CC2)cc1`: the inhibition in assay [1] was 2.51%; in assay [2], 1.07%; in assay [3], 1.76%.
In the case of `Cc1cnc(NCCc2ccc(F)cc2)nc1N[C@@H](CC(C)C)C(=O)Nc1ccccc1`, the inhibition in assay [1] turned out to be 5.17%; in assay [2] it was 4.05%; in assay [3], 4.26%.
The corresponding values for `O=c1cc(NCCCNCc2ccc3c(c2)OC(F)(F)O3)[nH]c2ccccc12` are -0.44%, 0.16% and -1.35%.
Regarding `OCC1CCN(Cc2cccc(-c3ccc(-c4nc5cc(F)ccc5[nH]4)cc3)c2)CC1`, the values for the inhibition in assay [1], in assay [2] and in assay [3] were 0%, -0.04% and 0.27%, respectively.
Take `CCCCCCCCN1CCCN(C(=O)c2cccc(NC(=O)Nc3ccc4ccccc4c3)c2)CC1`: the inhibition in assay [1] was 0.2%; in assay [2] it was -0.59%; in assay [3] it was -0.77%.
For `COc1ccc2c(c1CCNCCCCNCCc1c(OC)ccc3c1CCCC3)CCCC2` the same measures were 47.3%, 61.4% and 52.9%.
Turning to `CN(CCCCCN1CCC(NC(=O)Nc2ccc(Oc3ccccc3)cc2)C1)C(=O)/C=C/c1ccc(Cl)c(Cl)c1` (configuration not stated), the inhibition in assay [1] was 0%; in assay [2], 6.7%; in assay [3] it was -1.12%.
For `Cc1cc(N[C@@H](Cc2ccccc2)C(=O)NCCc2ccccc2)nc(NCc2ccccc2C)n1` the same measures were 2.31%, 2.04% and -0.14%.
The corresponding values for `O=C(Nc1ccc([N+](=O)[O-])cc1)Nc1cc(C(F)(F)F)ccc1F` are 0.91%, 1.47% and 3.15%.
For `Cc1c2ccc(N(C)c3ccnc(Nc4ccc5c(c4)nc(NC(C)C)n5C)n3)cc2nn1C` the same measures were 0.46%, 1.01% and -1.42%.
For `Cc1sc(CNCCCNc2cc(=O)c3ccccc3[nH]2)c(I)c1C`, the inhibition in assay [1] came to 3.11%; in assay [2], 2.66%; in assay [3], 1.68%.
For `COc1cc2/c(=N/c3ccc(Br)cc3F)nc[nH]c2cc1OCC1CCN(C)CC1` the same measures were -0.8%, 2.56% and 0.95%.
`COc1ccc(CNCc2ccc(F)cc2)cc1-c1ccc(S(=O)(=O)NCCN2CCCC2)s1`: the inhibition came to 2.3% in assay [1], 3.11% in assay [2] and 5.96% in assay [3].
`Cc1ccc(CN2CCC(Oc3cccc(NC(=O)c4ccc(C(F)(F)F)cc4)c3)CC2)cc1`: the inhibition in assay [1] worked out at 5.11%; in assay [2], 0.79%; in assay [3], 3.6%.
As for `Cc1nc2nc(N)nc(N)c2c(C)c1Cc1cccc(F)c1`, the inhibition was 2.65% in assay [1], 1.14% in assay [2] and 0.65% in assay [3].
For `CN(C)c1ccc(C2(c3ccccc3)N=C(N)N(CCCc3ccccc3)C2=O)cc1` (configuration not stated) the same measures were 3.64%, 3.4% and 0.65%.
For `CCOC(=O)c1cc2c(CCN3C(=O)c4ccccc4C3=O)cn(C)c2cc1-c1ccncc1` the same measures were 93%, 91% and 90.9%.
Regarding `COc1ccccc1CNc1ccnc(NCCc2cccc(C(F)(F)F)c2)n1`, the inhibition is 7.85% in assay [1], 8.92% in assay [2] and 2.54% in assay [3].
The corresponding values for `COc1ccc(-c2cccc(NC(=O)c3ccc(Cl)cc3)c2)cc1CN(C)CCN(C)C` are 3.16%, 2.66% and 6.97%.
The corresponding values for `CC(=NNC(N)=O)C1=C(O)C(c2ccccc2)N(C2CCCCC2)C1=O` (configuration not stated) are -0.44%, -0.08% and -0.27%.
As to `CCCc1cc(Cc2cnc(N)nc2N)cc(CCC)c1OCCCCC(=O)O`, the values for the inhibition in assay [1], in assay [2] and in assay [3] were 1.12%, 1.3% and 0.16%, respectively.
The corresponding values for `CN1CCN(Cc2ccc(-c3ccc4c(Nc5ccc(Cl)cc5F)ccnc4c3)o2)CC1` are 11.9%, 11.8% and 11.1%.
The corresponding values for `O=C(/C=C/C=C/c1ccccc1)NCCCCCN1CCC(c2c[nH]c3ccccc23)CC1` are 3.2%, 4.23% and 1.69%.
The corresponding values for `Cc1nc2nc(N)nc(N)c2c(C)c1Cc1cccc(C(N)=O)c1` are 1.17%, 1.95% and -1.43%.
Regarding `CCN(CC)CCNC(=O)c1ccc(NC(=O)c2cn(-c3ccccc3)nc2-c2cccs2)cc1`, the inhibition in assay [1] turned out to be 5.46%; in assay [2], 4.01%; in assay [3], 6.19%.
The corresponding values for `Cc1c(Cc2ccc(C(C)C)cc2)cnc2nc(N)nc(N)c12` are 1.34%, 0.5% and 1.42%.
